Experimental data from PubChem BioAssay.

The molecules below were run on XIP peptide (Xip251-270) (assay: small-molecule binders of XIP peptide, primary screen, biochemical, small-molecule microarray, fluorescence 635/667 nm, 0.5 µg/mL protein (AID 1183)). Settings: small-molecule microarray binding, fluorescence 635 nm; higher = more signal.
With `CCOC(=O)C[C@H]1[C@H](OC(=O)c2ccc(C(=O)c3ccccc3)cc2)[C@@H](NC(=O)c2ccc(-c3ccccc3)cc2)c2cc(OCCCO)ccc2N1C(=O)c1ccc2ccccc2n1` the composite z-score was 0.388.
`CN(C)c1ccc(C(O)C2C=CC3C(=O)N(c4ccccc4)C(=O)C3N2Nc2ccccc2F)cc1` (configuration not stated) was tested, and the composite z-score was 0.265.
With `CCCCCN1CC=CC23O[C@@H]4C=CCOC(=O)[C@@H]4[C@H]2C(=O)N(CCCCCCO)[C@@H]3C1=O` (some centres not stated) the composite z-score was -0.325.
Molecule `C=C(COC)/C(=C/C[C@H](OC(=O)c1ccncc1)c1ccc(CO)o1)c1cc(C(=O)OC)ccc1OC` has a composite z-score of 0.483.
`Cn1cccc1C(O)C1C=CC2C(=O)NC(=O)C2N1Nc1ccccn1` (configuration not stated) gave a composite z-score of 0.916.
Molecule `CC(C)N1CC=CC23O[C@@H]4C=CCCOC(=O)C4[C@H]2C(=O)N(CCCCCCO)[C@@H]3C1=O` (some centres not stated) has a composite z-score of 0.645.
`O=C1c2ccccc2[C@@]2(Cc3ccccc3N(C3CC3)C2=O)[C@H](c2ccc(CO)cc2)N1Cc1ccccc1C(F)(F)F` was tested, and the composite z-score was 0.926.
`[N-]=[N+]=NCc1ccccc1C[C@]1(C(=O)NCc2ccccc2)N=C(c2ccc(OCCCO)cc2)O[C@H]1c1ccccc1N=[N+]=[N-]` gave a composite z-score of 0.344.
With `COc1ccc([Si](C)(C)[C@@H]2[C@@H](CC(=O)N3CCC[C@H]3CO)O[C@]3(C(=O)N(Cc4cccc(N5CCC5=O)c4)c4ccccc43)[C@H]2C)cc1` the composite z-score was 0.824.
`COc1ccc(CCNC(=O)[C@@H]2c3ccccc3C(=O)N(c3ccc(C)cn3)[C@H]2c2ccc(CO)cc2)cc1` gave a composite z-score of 0.843.
For `O=C(CS)NCCCCCNC(=O)[C@@H]1C[C@@H]2C(=O)N[C@@H](Cc3ccccc3)C(=O)N2[C@@H]1c1ccc(O)cc1`, the composite z-score was 0.562.
For `C#C[C@@H](CC)O[Si](C#Cc1ccc(Oc2ccccc2)cc1)(C(C)C)C(C)C`, the composite z-score was -0.102.
Molecule `COCC(=C=CC[C@@H](O)c1ccccc1OCCO)CCO` has a composite z-score of 0.0706.
`C=CCOC(=O)[C@H]1[C@@H]2C(=O)O[C@@H](c3ccccc3)[C@@H](c3ccccc3)N2[C@@H](c2ccc(OCCOC(=O)[C@H]3C[C@H]4C(=O)N5CCC[C@H]5C(=O)N4[C@H]3c3cccc(OCCO)c3)cc2)[C@]12C(=O)Nc1ccc(I)cc12` was tested, and the composite z-score was 0.829.
`CC(C)(C)OC(=O)CC[C@]1(C(=O)NCc2ccccc2)N=C(c2ccc(OCCCO)cc2)O[C@H]1c1ccccc1` gave a composite z-score of 0.846.
Molecule `COCCOC(=O)N1C(=O)[C@@]2(c3cc(C#Cc4ccc(OC)cc4)ccc31)[C@H](c1ccc(O)cc1)N1[C@H](c3ccccc3)[C@H](c3ccccc3)OC(=O)[C@H]1[C@@H]2C(N)=O` has a composite z-score of 0.754.
`C=CCN1C(=O)[C@]2(O[C@H](CCn3cc(CCO)nn3)[C@@H]([Si](C)(C)c3ccc(OC)cc3)[C@@H]2C)c2cc(N3CCOC3=O)ccc21` showed a composite z-score of 0.57.
Molecule `O=C1O[C@@H](c2ccccc2)[C@@H](c2ccccc2)N2[C@@H](c3ccc(O)cc3)[C@]3(C(=O)Nc4ccccc43)[C@@H](C(=O)O)[C@H]12` has a composite z-score of 0.632.
`C=CCOC(=O)[C@H]1[C@@H]2C(=O)O[C@@H](c3ccccc3)[C@@H](c3ccccc3)N2[C@@H](c2ccc(OCCOC(=O)[C@H]3C[C@H]4C(=O)N[C@@H](Cc5ccccc5)C(=O)N4[C@H]3c3ccc(O)cc3)cc2)[C@]12C(=O)Nc1ccccc12` was tested, and the composite z-score was 0.823.
`CC(C)C[C@@H]1NC(=O)[C@H]2C[C@@H](C(=O)NCCCCCCN(C)C)[C@@H](c3cccc(OCCO)c3)N2C1=O` showed a composite z-score of 0.905.
`C/C=C\[C@@H](NCc1ccccc1Br)[C@@H](O)Cc1ccccc1` showed a composite z-score of 0.0819.
Molecule `C=C(/C(=C/C[C@H](OC(=O)c1ccncc1)c1ccc(OCCO)cc1)c1cnc2ccccc2c1)C(C)C` has a composite z-score of 0.528.
With `O=C(CS)NCCCCCNC(=O)[C@H]1C[C@H]2C(=O)N3CCC[C@H]3C(=O)N2[C@H]1c1cccc(OCCO)c1` the composite z-score was 0.887.
`CCCCCN1CC=CC23O[C@@H]4C=CCOC(=O)[C@@H]4[C@H]2C(=O)N(C(CO)C(C)C)[C@@H]3C1=O` (some centres not stated) was tested, and the composite z-score was 0.907.
`Cc1ccc(S[C@]2(C(=O)NCC(F)(F)F)CC(=O)N(Cc3ccccc3Cl)[C@@H]2c2ccc(CO)cc2I)cc1` showed a composite z-score of 0.426.
`O=C1O[C@@H](c2ccccc2)[C@@H](c2ccccc2)N2[C@@H](c3ccc(OCCO)cc3)[C@]3(C(=O)Nc4ccccc43)[C@@H](C(=O)N3CCN(c4ncccn4)CC3)[C@H]12` gave a composite z-score of 0.812.
`CC(C)=C1C(=O)C(c2ccccc2)=C2CN3C(=O)N(CCc4ccccc4)C(=O)[C@]3(Cc3ccc(F)cc3)[C@H]21` showed a composite z-score of -0.27.
